# Epigenetic reg = epigenetic control regulation, reporter derepression; 0.2% of 280,000 active; Potency, µM (titrated, usually from 53.9 µM), usual class: activators; murine LDR cells, GFP reporter derepression, 30 h; note: nearly all actives have a fitted effect of over 60% in size
#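 Murine LDR cells bearing a silenced CMV-driven GFP reporter were exposed to compound for 30 h at 37 C. After PBS washes, GFP-positive cells (20-120 um objects) counted by laser-scanning microplate cytometry.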
# PINK1 modulator = modulators of PINK1 expression; Potency, µM (highest dose often 76.6 µM), most hits filed as activators; 0.2% of 410,000 active; PINK1 immunofluorescence, high-content cytometry, 24 h; AID 624263; active = well fitted activation curve with a large enough effect; inconclusive = small, poorly fitted or top-dose-only effect; cell line not stated here; note: nearly all actives have a fitted effect of over 65% in size
#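 A stable cell line was treated with compounds at 5 concentrations for 24 hours, with CCCP as control. PINK1 levels and mitochondrial localization were measured by immunofluorescence with mitochondrial, cell and nuclear markers after fixation, read by laser-scanning cytometry.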
# B2AR arrestin = recruits beta-arrestin to the human beta2-adrenergic receptor; P07550; beta-arrestin recruitment to beta2AR, cell-based reporter; 0.02% of 330,000 active; Potency, µM (top dose mostly 46.1 µM), hits mostly activators; note: nearly all actives have a fitted effect of over 65% in size
# IL2 activator = activates IL-2 in a cell-based reporter assay | AID 652025 | 0.065% of 360,000 active | IL-2 activation reporter assay, cell-based qHTS; stimulated with anti-CD3/CD4/CD28 beads; in transgenic mouse T cells | activation, % (series mostly up to about 46 µM); in the data active = activation above about 50%; inconclusive = mostly about 30% to 49%
#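 Unstimulated transgenic mouse T cells preincubated 60 min with compound, then stimulated with anti-CD3/anti-CD4-coated beads plus anti-CD28 for 18 h at 37 degrees C. IL-2 response read as EGFP and DsRed fluorescence by plate cytometry.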
# PKM2 act = increases activity of human pyruvate kinase M2 | P14618 | purified PKM2, Kinase-Glo ATP luminescence, activation; response scale: 0% is enzyme alone, no compound | Potency, µM (doses to about 57.5 µM), most hits filed as activators | 0.34% of 260,000 active | AID 1631; note: nearly all actives have a fitted effect of over 55% in size
# Target sequence (P14618 whole entry, looked up): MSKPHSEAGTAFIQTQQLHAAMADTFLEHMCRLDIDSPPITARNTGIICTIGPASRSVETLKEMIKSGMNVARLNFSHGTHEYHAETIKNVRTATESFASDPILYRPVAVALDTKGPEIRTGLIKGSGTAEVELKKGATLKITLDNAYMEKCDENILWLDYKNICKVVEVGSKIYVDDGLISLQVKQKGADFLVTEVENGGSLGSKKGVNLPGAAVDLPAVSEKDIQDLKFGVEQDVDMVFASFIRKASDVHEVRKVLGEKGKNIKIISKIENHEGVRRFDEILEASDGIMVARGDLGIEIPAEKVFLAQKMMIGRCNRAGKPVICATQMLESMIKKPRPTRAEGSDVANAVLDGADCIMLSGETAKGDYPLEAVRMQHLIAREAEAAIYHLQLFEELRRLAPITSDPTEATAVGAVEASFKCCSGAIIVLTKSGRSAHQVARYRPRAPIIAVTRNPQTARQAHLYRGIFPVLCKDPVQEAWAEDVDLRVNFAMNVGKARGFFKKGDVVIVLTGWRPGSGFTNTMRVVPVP
#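 hPK-M2, >95% pure; 0.1 mM ADP / 0.5 mM PEP final; imidazole pH7.2 buffer w/ 7 mM MgCl2, 50 mM KCl; 1 h RT; Kinase-Glo lum. Intermediate enzyme activity for dual inhibitor/activator qHTS.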
# HeLa tox = HeLa cytotoxicity, CellTiter-Glo readout | shares compounds with PKM2 act | HeLa viability, CellTiter-Glo ATP luminescence, 24 h | activity change, negative = cytotoxicity, % at 57.5 µM | 230 tested, under 10 active | AID 1898
# A number is an active result; n = inactive; u = inconclusive; x = no result shown; [ ] = another dose, or the depositor's remark. This is a sample that favours compounds with a hit; in the whole collection about 0.58% have one here. Unless noted, calls come from the whole dose curve; as a rule, active = well fitted curve in the direction sought with a large enough effect; inconclusive = small, poorly fitted or top-dose-only effect, or another doubt; inactive = no such curve, though single readings can be large; an effect the other way counts as inactive or inconclusive.
SMILES,Epigenetic reg,PINK1 modulator,B2AR arrestin,IL2 activator,PKM2 act,HeLa tox
COc1cc(-c2cnc3ccccc3c2)cc2c1OCCN(C(=O)CCn1nc(C)cc1C)C2,x,n,x,x,x,x
CC(=O)N1N=C(c2ccc(Cl)cc2)CC1c1ccco1 (centres undefined),n,n,n,n,25.1µM,x
O=S(=O)(NCCNS(=O)(=O)c1c(F)cccc1F)c1ccc2c(c1)OCCO2,x,n,n,n,x,n
CCOc1ccc(OCC)c(Nc2nc3ccc(C(=O)c4ccccc4)cc3n3cnnc23)c1,n,n,x,x,x,x
Cc1ccc(-c2nc3ccccn3c2Nc2ccccc2)o1,n,n,n,n,2.2µM,n
Cn1c2cc([N+](=O)[O-])sc2c2cnn(Cc3ccccc3F)c(=O)c21,x,x,n,x,x,n
COC(=O)C1CCCCN1Cc1ccc2c(c1)CN(C1CCSCC1)CCO2 (centres undefined),x,n,x,x,x,x
O=C(CN1C(=O)C(=O)c2ccccc21)NCCc1ccccc1,n,n,n,n,31.6µM,x
CCN1CCC(N[C@H]2C[C@@H](C(=O)NC)N(Cc3cccc4ccccc34)C2)CC1,x,n,x,x,x,x
CN(c1ccccc1)S(=O)(=O)c1cccc(C(=O)NCCc2ccc(O)c(O)c2)c1,u,n,n,n,1.4µM,n
COc1ccccc1CN1CCC(n2cc(C(=O)N3CCCCC3)nn2)CC1,x,n,x,x,x,x
NS(=O)(=O)c1ccc2c(c1)oc(=O)c1cc(S(N)(=O)=O)ccc12,n,n,n,n,0.35µM,n
Cc1ccc(/C=C2/Sc3ccc(C(=O)NCc4ccccn4)cc3NC2=O)cc1,x,28µM,n,n,x,x
CN1C(=O)/C(=C/c2cn(CC(=O)N3CCCCC3)c3ccccc23)NC1=S,x,u,n,n,x,x
O=C(O)Cn1cc(/C=c2/sc3nc4ccccc4n3c2=O)c2ccccc21,n,n,n,166.0,n,x
Cc1ccc(NS(=O)(=O)c2c(C)nc3sccn3c2=O)cc1,x,n,n,n,10µM,x
COc1cc(C(=S)N2CCOCC2)ccc1OS(=O)(=O)c1ccccc1[N+](=O)[O-],n,n,n,n,n,x
N#CC(C#N)=C1c2cc(S(N)(=O)=O)ccc2-c2ccc(S(N)(=O)=O)cc21,n,n,n,n,0.71µM,n
Cc1ccc(C(=O)NCCc2nnc3n2CCN(Cc2cc(C)cc(C)c2)CC3)cc1,x,n,x,x,x,x
Cc1cn2cc(CNC(=O)CN3Cc4ccccc4OC(c4ccccc4F)C3)nc2s1 (centres undefined),x,n,x,x,x,x
O=S(=O)(NCCCCCNS(=O)(=O)c1ccccc1)c1ccccc1,n,n,n,n,1.4µM,n
O=S(=O)(NCCCCNS(=O)(=O)c1c(F)cccc1F)c1ccc2c(c1)OCCO2,x,n,n,n,x,n
O=C(Nc1ccncc1)c1ccc2c(c1)C(=O)N(C1CCCCC1)C2=O,n,n,n,n,n,x
CN1C(=O)Cc2cc(S(=O)(=O)NCc3cccs3)ccc21,n,n,n,n,u,x
COc1ccc(CC(=O)Nc2cc(=O)n(C)c(=O)n2C)cc1,n,n,n,n,15.8µM,x
SMILES,Epigenetic reg,PINK1 modulator,B2AR arrestin,IL2 activator,PKM2 act,HeLa tox
CNC(=O)/C(C#N)=C/c1ccc(-c2ccc(Cl)cc2)o1,n,n,n,n,n,x
CCOC(=O)c1ccc(NS(=O)(=O)c2c(C)nc3sccn3c2=O)cc1,x,n,n,n,n,x
CCCCN(CCCC)CC1OCc2ccccc2CO1,n,3.98µM,n,n,n,x
Cn1c2ccsc2c2cnn(Cc3ccccc3F)c(=O)c21,x,x,x,x,x,n
Cc1cc2c(s1)c1cnn(Cc3ccc(Cl)cc3)c(=O)c1n2C,x,x,x,x,x,n
O=C(COC(=O)c1ccc(NS(=O)(=O)c2cccs2)cc1O)Nc1nc2ccccc2s1,n,n,n,n,n,x
Cc1cc2c(s1)c1cnn(Cc3ccc(-c4ccccc4)cc3)c(=O)c1n2C,x,x,x,x,x,n
O=C(NCc1ccc2c(c1)OCO2)C1CCN(S(=O)(=O)c2ccc(Br)s2)CC1,n,n,n,n,u,x
CSc1nnc(CNC(=O)c2cccc3ccccc23)n1-c1ccccc1C,x,n,x,x,x,x
COc1ccccc1-c1ccnc(-n2ncc(C(=O)NC(c3cccnc3)C(F)(F)F)c2C)n1 (centres undefined),x,n,x,x,x,x
CC(C)c1cc2c(s1)c1cnn(Cc3ccccc3F)c(=O)c1n2C,x,x,x,x,x,u
COC(=O)c1cc2c(s1)c1cnn(Cc3ccccc3F)c(=O)c1n2C,x,x,n,x,x,n
O=C(NC1CC1)[C@@H]1C[C@@H](Sc2nc3ccccc3[nH]2)CN1CC1CCCCC1,x,n,x,x,x,x
Cc1c(Cc2ccccc2)c(=O)oc2cc(O)ccc12,n,n,n,n,n,x
CC(C)C(NC(=O)c1ccoc1)c1nnc2n1CCN(Cc1ccc3c(c1)Cc1ccccc1-3)CC2 (centres undefined),x,n,x,x,x,x
O=C(OCCF)N1CCN(/[N+]([O-])=N/Oc2ccc([N+](=O)[O-])cc2[N+](=O)[O-])CC1,x,n,x,x,x,x
Cc1cccc2c(N=Nc3ccccc3)c(O)[nH]c12,x,n,n,257.5,x,x
Cc1c(Cc2ccccc2)c(=O)oc2c(O)c(O)ccc12,n,n,n,n,20µM,x
CCN(CCO)C(=O)c1cnn(-c2ncc3c(n2)-c2ccccc2CCC3)c1C1CC1,x,n,x,x,x,x
CC(C)(C(=O)N[C@H](CO)c1ccccc1)C(=O)N[C@H](CO)c1ccccc1,x,n,n,n,n,x
Cc1ncc(-c2ccc(F)cc2)c(C2CCCN(Cc3cccc(O)c3)C2)n1 (centres undefined),x,n,x,x,x,x
O=S(=O)(c1cccs1)N1CCN(S(=O)(=O)c2cccs2)CC1,n,n,n,n,0.4µM,n
Cc1nc2ccc(NS(=O)(=O)c3ccc(C)c(C)c3)cc2s1,n,n,n,n,u,x
CC(O)c1cc2c(s1)c1cnn(Cc3ccccc3F)c(=O)c1n2C (centres undefined),x,n,n,n,x,n
COc1ccc2c(Cl)c(C(=O)N/N=C/c3ccc4c(c3)OCO4)sc2c1,n,n,n,n,n,x
COc1ccc2c(c1)-c1nc(-n3ncc(C(=O)N(C)CCO)c3C3CC3)ncc1CC2,x,n,x,x,x,x
CC(OC(=O)c1cc(Br)ccc1O)C(=O)Nc1ccc(S(=O)(=O)N2CCCC2)cc1 (centres undefined),x,15.8µM,n,n,x,x
Cn1c2cc(C#N)sc2c2cnn(Cc3ccccc3F)c(=O)c21,x,x,x,x,x,n
COC(=O)C1=C(C)N=c2s/c(=C/c3ccoc3)c(=O)n2C1c1ccccc1 (centres undefined),n,n,x,n,22µM,x
C[n+]1ccc(/C=C/c2cc[n+](C)c3ccccc23)c2ccccc21,x,4µM,x,x,x,x

# Assay outcomes: PubChem BioAssay, National Center for Advancing Translational Sciences (NCATS)
